Most compounds without a hit are left out; they make up all but 3.7% or so of the library.
NLRP3 yeast inh: NALP3 inhibition in yeast; hit rate 0.39% among 330,000; Yeast reconstituted NLRP3/ASC/caspase-1, beta-gal luminescence, 24 h; inhibition, % at 10 µM; AID 2825;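 active = inhibition of 50% or more; inactive = inhibition below 50%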;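 note: plate controls were induced DMSO wells for no effect and uninduced yeast grown without galactose for full effect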
TIM10 inh: TIM10 yeast growth inhibition. AID 463195. hit rate 1.4% among 330,000. inhibition, % at 10 µM. S. cerevisiae TIM10 strain growth, BacTiter-Glo luminescence, 24 h;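 active = inhibition of 40% or more at the single tested concentration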;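 note: wild-type TIM10 isogenic control strain grown at permissive 25 °C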
PfHsp90 set2: growth inhibition of yeast expressing Plasmodium Hsp90. S. cerevisiae expressing PfHsp90, BacTiter-Glo ATP, 48 h; yeast lacking PDR1 and PDR3 efflux regulators. inhibition, % at 9.4 µM. hit rate 0.32% among 310,000. AID 504621;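 active = every replicate shows inhibition above about 80%, whatever the replicate mean, limit read from the data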;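 note: 0% = DMSO neutral controls and 100% = 20 µM radicicol positive controls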
tim10-1 inh: inhibits growth of tim10-1 mutant yeast; hit rate 2.2% among 330,000; inhibition, % at 20 µM; S. cerevisiae tim10-1 ts strain growth, BacTiter-Glo, 24 h; AID 463190;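 active = inhibition of at least 40%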;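 note: mutant grown at 25 °C; 0% = DMSO wells with yeast and 100% = wells holding no yeast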
tim23-1 inh: tim23-1 yeast growth inhibition; S. cerevisiae tim23-1 growth, BacTiter-Glo luminescence, 24 h; inhibition, % at 20 µM; hit rate 1.3% among 330,000; AID 463212;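 active = growth inhibition of the mutant yeast at or above 50%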;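 note: temperature-sensitive mutant grown at 25 °C; plate controls were DMSO-treated mutant yeast for no effect and medium wells lacking yeast for full effect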
tim23-1 conf: tim23-1 yeast growth inhibition, confirmed | shares compounds with tim23-1 inh | S. cerevisiae tim23-1 growth, BacTiter-Glo luminescence, 24 h | inhibition, % at 20 µM | hit rate 83% among 4,400;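 active = inhibition above about 39% in either of two replicate wells at 20 µM, limit read from the data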;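 note: temperature-sensitive tim23-1 mutant grown at 25 °C; 0% = DMSO wells with yeast and 100% = medium wells without yeast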
* = called active by the depositor; x = no result shown.

SMILES | NLRP3 yeast inh | TIM10 inh | PfHsp90 set2 | tim10-1 inh | tim23-1 inh | tim23-1 conf
Cc1cc([N+](=O)[O-])cc(/C=N/n2c(C)nc3ccccc3c2=O)c1O | 35 | 8 | -41 | 11 | 79* | 66*
Cc1ccc(NC(=O)/C(C#N)=C(\N)C(Cl)(Cl)Cl)nc1 | 5 | 40 | -1 | 17 | 71* | 71*
CCCCn1c(N)c(N(CCC(C)C)C(=O)c2ccc3c(c2)OCCO3)c(=O)[nH]c1=O | 18 | 22 | x | 30 | 59* | 56*
Clc1ccccc1-c1ncnc2ccc(Br)cc12 | -5 | -7 | -12 | 12 | 0 | x
Clc1cc(-c2ccccc2)nc(-c2ccccc2)n1 | 12 | 20 | 6 | 24 | 26 | x
Cc1ccc(C(=O)N/N=C/c2ccc([N+](=O)[O-])s2)cc1 | 16 | 25 | -8 | 21 | 28 | x
CC1=NN(c2ccccc2)C(=O)/C1=C/c1c(O)n(-c2ccc(F)c(Cl)c2)[nH]c1=O | 0 | 34 | x | 35 | 58* | 43*
C/C(CCc1oc2c(Br)cc(Br)cc2c1-c1ccc(C)o1)=N\O | -5 | 36 | -20 | 32 | 58* | 29
Cc1nc2scc(C)n2c(=O)c1S(=O)(=O)Nc1ccc(N2CCOCC2)cc1 | 8 | -3 | -20 | -2 | 71* | 47*
O=[N+]([O-])c1cc(Br)c(Nc2ccccc2)c([N+](=O)[O-])c1 | -5 | 7 | 120* | 21 | 54* | -22
N#C/C(=C/c1ccc(OCc2ccccc2)cc1)C(=O)NC1CCCCC1 | 24 | -11 | -8 | 17 | 3 | x
N#C/C(=C/c1ccc(N2CCOCC2)o1)c1nc2ccccc2[nH]1 | 10 | 34 | 3 | 18 | 57* | 66*
Cc1ccc(C2(C)NC(=O)N(CC(=O)Nc3nc(-c4ccccn4)cs3)C2=O)cc1 (stereo not drawn) | 12 | 2 | -12 | 18 | -3 | x
Cc1ccccc1OCc1nc2ccccc2c(=O)n1NC(=O)c1ccco1 | 9 | 10 | -5 | 20 | 53* | 38
O=c1oc(CCO)cc2ccc(-c3ccc4[nH]ccc4c3)cc12 | 7 | -31 | 1 | -42 | -8 | x
CC(=O)N/C(=C\c1ccccc1)C(=O)OCCCOC(=O)/C(=C/c1ccccc1)NC(C)=O | 10 | 10 | -3 | -2 | -3 | x
Cc1cc(C)n(-c2ccc(C(=O)NCC(=O)Nc3cc(Cl)ccc3Cl)cc2)n1 | 7 | 1 | -3 | 3 | 23 | x
O=C(COc1ccc2ccccc2c1Br)Nc1cccnc1 | 18 | 21 | -17 | 30 | 52* | 22
N#Cc1cccnc1N1CCN(C(=O)c2ccc3c(c2)S(=O)(=O)c2ccccc2C3=O)CC1 | 12 | 6 | 2 | 26 | 27 | x
CCCCN(C(=O)c1ccc2c(c1)OCCO2)c1c(N)n(CC(C)C)c(=O)[nH]c1=O | 5 | 6 | x | 12 | 58* | 58*
NC(=O)c1c(NC(=O)Cc2cccs2)sc2c1CCC2 | 36 | 11 | 31 | 33 | 41 | x
CCCCC(=O)OCC(=O)Nc1cccc(S(=O)(=O)NC2=NCCCCC2)c1 | -5 | 5 | 17 | -9 | 12 | x
C=CCc1c(C)nc(SC)nc1Nc1ccc(C(C)=O)cc1 | 16 | 11 | -3 | 31 | 50* | 45*
C/C(=N\Nc1nc2ccccc2s1)c1cccs1 | 0 | 20 | -40 | 32 | 64* | 48*
O=C(COc1ccc(Br)cc1)N1CCC(c2ccccc2)C1 (stereo not drawn) | 11 | -12 | -14 | 33 | 24 | x
SMILES | NLRP3 yeast inh | TIM10 inh | PfHsp90 set2 | tim10-1 inh | tim23-1 inh | tim23-1 conf
O=C(NN1CCOCC1)c1cn(-c2ccccc2)nc1-c1cccs1 | -24 | -2 | -19 | 3 | 5 | x
O=C(NCc1ccccc1)Nc1cccn(Cc2ccc(Cl)cc2)c1=O | 26 | -3 | 2 | -4 | -6 | x
O=C(N/N=C/c1cccc(OCc2ccccc2)c1)c1cccs1 | 5 | -7 | 12 | -7 | 55* | 42*
Cn1c(=O)c2c(O)c(C=NCc3ccccc3)c(=O)n(C)c2n(C)c1=O | 12 | 11 | x | 5 | 12 | x
Cc1csc(NC(=O)c2cccc(S(=O)(=O)N3CCN(C)CC3)c2)n1 | 15 | -2 | -8 | -5 | 4 | x
COc1ccccc1NC(=S)NCCc1ccc(Cl)cc1 | -19 | 39 | -8 | 40 | 3 | x
Cc1sc2ncnc(N/N=C/c3ccc(O)cc3)c2c1C | 16 | 15 | -2 | 7 | 21 | x
O=C(c1ccc(F)cc1)N(C(=O)c1ccc(F)cc1)c1ncccn1 | -7 | 33 | -34 | 32 | 55* | 47*
CC1CCCC(C)N1C(=O)COC(=O)C12CC3CC(CC(Cl)(C3)C1)C2 (stereo not drawn) | 14 | 21 | -2 | 20 | 42 | x
COc1ccccc1-c1sc2ccccc2c1-c1ccc(OCCN2CCCCC2)cc1 | x | -112 | 3 | 13 | 52* | 37
CN(CC(=O)Nc1cccc(F)c1)C(=O)C1CC(=O)N(Cc2ccccc2)C1 (stereo not drawn) | 17 | 1 | 14 | -6 | -8 | x
O=C(NC(=S)Nc1ccccc1N1CCCC1)c1cccs1 | -42 | 0 | 7 | 34 | 35 | x
CCCC(O)(c1ccc(Cl)cc1)C(CN1CCOCC1)c1ccc(Cl)cc1 (stereo not drawn) | 5 | 29 | -9 | -3 | 57* | -9
N=c1oc2ccc(Br)cc2cc1C(=O)NC1CCCCCC1 | 12 | 7 | -47 | 24 | 24 | x
COc1ccc(CCn2c(-c3ccc(F)cc3)nc3c(c(=O)c4ccccc4n3C)c2=O)cc1OC | 27 | 7 | x | -4 | 9 | x
Cc1ccc(-c2nc3n(n2)Cc2ccccc2-3)cc1 | 20 | 20 | 10 | 14 | 54* | 50*
Cc1ccc2c(c1)COc1c3ccc(C(=O)NC(C)C)cc3nn1-2 | 19 | 32 | 5 | 28 | 51* | 48*
CCn1c2ccccc2c2nnc(SCC(N)=O)nc21 | 16 | -5 | -22 | -6 | 6 | x
Cc1cc(CC(C)C)n(-c2nc3ccccc3c(=O)n2OCC(=O)N(C)C)n1 | 2 | 5 | -2 | 15 | 18 | x
O=C(NNS(=O)(=O)c1cccc(Cl)c1)c1cc(-c2ccc(F)cc2)nc2ccccc12 | -7 | 0 | x | 25 | 28 | x
CCOC(=O)Cc1csc(NS(=O)(=O)c2ccc(F)cc2)n1 | 17 | -1 | -23 | 3 | 13 | x
CCc1ccc(NC(=O)/C(C#N)=C/c2ccncc2)cc1 | 0 | 22 | -8 | 37 | 74* | 66*
CC(C)C(NC(=O)c1ccco1)C(=O)OCc1cc([N+](=O)[O-])cc2c1OCOC2 (stereo not drawn) | 1 | -2 | 13 | 8 | 7 | x
COc1ccc(NC(=O)/C=C/c2cccc(Br)c2)cn1 | 21 | 13 | -4 | -56 | 87* | 24
O=C(NCCN1CCOCC1)c1cc2sccc2n1Cc1ccc(Cl)cc1 | 9 | 26 | 1 | 24 | 14 | x

Compound activity: PubChem, several laboratories
